Results filed as inconclusive are left out. Entries that show only a call come without a potency. Active and inactive are the calls of the source. The call rests on the fitted dose curve; in most records, active means well fitted cell-killing curve with a large enough effect; inconclusive means small, poorly fitted or top-dose-only effect, or effect the other way; inactive means flat fitted curve, though single readings scatter. Where a SMILES comes first, the peptide text is derived from it. The star is where a group is joined. AFC = O=c1cc(C(F)(F)F)c2ccc(N*)cc2o1
Each molecule was assayed on Es-2 (assay: Primary qHTS to identify gynecologic anti-cancer compounds using libraries of approved drugs and bioactive compounds (AID 1345084; further: nearly all actives have a fitted effect of over 55% in size)). Details: Gynecologic cancer cell panel viability, ATPlite luminescence, 48 h; series mostly up to 57.5 µM.
In short: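 48 h compound exposure at 37 C, 5% CO2; five-point qHTS. ATPlite luminescence readout of cell ATP.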
`CCC(C)C(=O)O[C@H]1CCC=C2C=C[C@H](C)[C@H](CC[C@@H](O)C[C@@H](O)CC(=O)O)[C@H]21` (some centres not stated) was tested, and the Potency was “inactive”.
In the case of `CC(=O)NC1C(OC(C)(C)C2CCC3(C)C=C(C4CCC5C4(C)CC(O)C4OC(C(C)(C)O)CCC45C)CCC3O2)OC(CO)C(O)C1O` (configuration not stated), the Potency was “inactive”.
With `CC(=O)O[C@@H]1c2c3c(cc(O)c2C(=O)O[C@@H]1C)O[C@@]1(C)[C@@H](O)C[C@H]2C(C)(C)C(=O)C=C[C@]2(C)[C@@H]1C3` the Potency was “inactive”.
For `COc1c(C)c(OCC(O)C(C)(C)O)cc2c1COC2=O` (configuration not stated), the Potency was “inactive”.
`CC(=O)CC1CCC(C(C)C(=O)OCC(O)CO)O1` (configuration not stated) was tested, and the Potency was “inactive”.
In the case of `O=C(O)COCCN1CCN([C@H](c2ccccc2)c2ccc(Cl)cc2)CC1`, the Potency was “inactive”.
In the case of `Nc1nc2c(ncn2[C@@H]2O[C@@H]3COP(=O)(O)O[C@H]3[C@H]2O)c(=O)[nH]1`, the Potency was “inactive”.
With `CC1=C(C(=O)O)/C(=C/CO[C@@H]2O[C@H](COC(=O)/C=C/c3ccc(O)cc3)[C@@H](O)[C@H](O)[C@H]2O)C(O)C1` (some centres not stated) the Potency was “inactive”.
With `Cc1cc(C)c2c(N)c(C(=O)NCc3ccc(Cl)cc3)sc2n1` the Potency was “inactive”.
For `CC(=O)OC1C(O)C2C(C)C3=CC(=O)OC3(O)CC2C2(C)CCCC(C)(CO)C12` (configuration not stated), the Potency was “inactive”.
With `CC(C)C(NC(=O)c1ccc2ccccc2n1)C(=O)NC(CC(=O)O)C(=O)COc1c(F)cccc1F` (configuration not stated) the Potency was “inactive”.
`O=C(Nc1ccc(-c2ccncc2)cc1)N[C@H](CO)c1ccccc1` was tested, and the Potency was “inactive”.
With `CC1=CC2/C=C(\C)CC[C@@H](O)[C@@H](O)[C@@H]3O[C@@H]3C(=O)[C@]23C(=O)N[C@@H](CC(C)C)[C@@H]3[C@@H]1C` (some centres not stated) the Potency was “inactive”.
For `O=C(NCC(O)CO)c1ccncc1Nc1ccc(I)cc1F` (configuration not stated), the Potency was 2000 nM (active).
`CC1(C)CC2=C3C=CC4C5(C)CCC(O)C(C)(C)C5CCC4(C)C3(C)CCC2(C)C(O)C1` (configuration not stated) was tested, and the Potency was “inactive”.
With `COC(=O)C1=CO[C@@H](O[C@@H]2O[C@H](CO)[C@@H](O)[C@H](O)[C@H]2O)[C@H]2[C@@H]1CC(OC)O[C@@H]2C` (some centres not stated) the Potency was “inactive”.
For `C[C@@H]1O[C@@H](O[C@@H]2[C@@H](O[C@@H]3O[C@@H](C)[C@H](O[C@@H]4OC[C@H](O)[C@H](O[C@@H]5OC[C@@H](O)[C@H](O)[C@H]5O)[C@H]4O)[C@@H](O[C@@H]4OC[C@](O)(CO)[C@H]4O)[C@H]3O)[C@H](OC(=O)[C@]34CCC(C)(C)C[C@H]3C3=CCC5[C@@]6(C)C[C@H](O)[C@H](O[C@@H]7O[C@H](CO[C@@H]8OC[C@H](O)[C@H](O)[C@H]8O)[C@@H](O)[C@H](O)[C@H]7O)C(C)(C)C6CC[C@@]5(C)[C@]3(C)C[C@H]4O)OC[C@H]2O)[C@H](O)[C@H](O)[C@H]1O` (some centres not stated), the activity change, negative = cytotoxicity was 0.628% [at 6.55 µM] (inactive).
For `C=C1CCCC2(C)CC3(OC)OC(=O)C(C)=C3CC12` (configuration not stated), the Potency was “inactive”.
In the case of `CC(C)=CCC/C(C)=C/CCC1(C)Oc2c(c(O)cc3c2CN(C(CCC(=O)O)C(=O)O)C3=O)CC1O` (configuration not stated), the Potency was “inactive”.
For `C=C(C(=O)O)C1CCC2(C)CCC(O)C(=C)C2C1` (configuration not stated), the Potency was “inactive”.
`CC12CCC3c4ccc(OC5OC(C(=O)O)C(O)C(O)C5O)cc4CCC3C1CCC2O` (configuration not stated) was tested, and the Potency was “inactive”.
For `CC(=O)N[C@@H](Cc1c[nH]c2ccccc12)C(=O)N[C@@H](CCC(=O)O)C(=O)N[C@@H](Cc1cnc[nH]1)C(=O)N[C@@H](CC(=O)O)C(=O)Nc1ccc2c(C(F)(F)F)cc(=O)oc2c1` (Ac-WEHD-{AFC}), the Potency was “inactive”.
In the case of `C[C@@H]1O[C@@H](O[C@H]2[C@@H](OC(=O)[C@]34CCC(C)(C)CC3C3=CCC5[C@@]6(C)C[C@H](O)[C@H](O[C@@H]7O[C@H](C(=O)O)[C@@H](O)[C@H](O)[C@H]7O)[C@@](C)(C(=O)O)C6CC[C@@]5(C)[C@]3(C)CC4)OC[C@H](O)[C@@H]2O)[C@H](O)[C@H](O)[C@H]1O[C@@H]1OC[C@@H](O)[C@H](O)[C@H]1O` (some centres not stated), the activity change, negative = cytotoxicity was -0.221% [at 11.6 µM] (inactive).
For `CC12CCC(C(OC3OC(COC4OCC(O)(CO)C4O)C(O)C(O)C3O)C1)C(C)(C)O2` (configuration not stated), the Potency was “inactive”.
With `O=C(/C=C\c1ccc(O)cc1)N[C@@H](Cc1ccc(O)cc1)C(=O)O` the Potency was “inactive”.
With `O=C(O)c1cccc(S(=O)(=O)N2CCc3ccccc3C2)c1` the Potency was “inactive”.
For `C[C@@H]1O[C@@H](O[C@H]2[C@H](O)[C@@H](O[C@@H]3O[C@H](CO)[C@@H](O)[C@H](O[C@@H]4O[C@H](CO)[C@@H](O)[C@H](O)[C@H]4O)[C@H]3O)[C@H](O[C@H]3CC[C@@]4(C)C(=CC[C@@H]5C4CC[C@@]4(C)C5C[C@@H]5OC6(CC[C@@](C)(CO[C@@H]7O[C@H](CO)[C@@H](O)[C@H](O)[C@H]7O)O6)[C@@H](C)[C@@H]54)C3)O[C@@H]2CO)[C@H](O)[C@H](O)[C@H]1O` (some centres not stated), the activity change, negative = cytotoxicity was -0.893% [at 6.55 µM] (inactive).

From PubChem BioAssay (NCATS)
Potency means the concentration at half of the fitted maximal effect.
